# Most compounds without a hit are left out; they make up all but 14% or so of the library.
# CRE-bla Fsk: Cell signaling CRE-BLA (Fsk stim); CHO CRE-bla reporter (cAMP response element driving beta-lactamase), forskolin EC10, beta-lactamase ratio; Potency, µM (highest dose often 38.2 µM), for inactives: at the top dose activity change, negative = inhibition, hits mostly activators; 71,000 tested, 2.5% active; AID 662, 2007; active = well fitted activation curve with a large enough effect in the signal ratio, with a control signal flat, not every such curve was filed as active; inconclusive = small, poorly fitted or top-dose-only effect, or effect the other way, or a change in a side signal; the % refers to the signal ratio; note: potency is the fitted concentration of half-maximal effect; % of control where 0% means no effect
#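 CHO CRE-bla cells, overnight plating in Opti-MEM with 0.5% dialyzed FBS; cpd titration + EC10 NKH 477, 3 h 37 °C; CCF4 2 h RT; ex 405/em 460 vs 530 ratio → %Activity, AC50.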
# AID923: qHTS Assay for Allosteric/Competitive Inhibitors of Caspase-1: Spectroscopic Profiling in AFC Spectral Region. compound fluorescence, AFC spectral region (405/520 nm). 75,000 tested, 1.1% active. AID 923, 2007. Potency, µM (series often up to 57.5 µM), for the others: at the top dose fluorescence increase, actives largely listed as activators; note: potency is the fitted concentration of half-maximal effect; 0% is about no effect
#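 Compound autofluorescence profiled at 405 nm ex/520 nm em during kinetic caspase 1 run (50 nM enzyme, 5 uM Ac-WEHD-AFC, HEPES pH 7.5, 10 mM DTT). Titration up to 57 uM; baseline from regression intercept, normalized to AFC standard curve.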
# HADH2 inhib: qHTS Assay for Inhibitors of HADH2 (Hydroxyacyl-Coenzyme A Dehydrogenase, Type II) | 73,000 tested, 3.4% active | recombinant HADH2, NADH fluorescence, beta-hydroxybutyryl-CoA | Potency, µM (highest dose often 57.1 µM), for inactives: at the highest dose activity change, negative = inhibition, hits mostly inhibitors | 3-hydroxyacyl-CoA dehydrogenase type-2 (Homo sapiens), Q99714; note: potency is the fitted concentration of half-maximal effect; % is set by controls: 0 for no effect and ±100 for the full control effect; nearly all actives have a fitted effect of over 60% in size
# Target sequence (Q99714 whole entry, looked up, one chain of several): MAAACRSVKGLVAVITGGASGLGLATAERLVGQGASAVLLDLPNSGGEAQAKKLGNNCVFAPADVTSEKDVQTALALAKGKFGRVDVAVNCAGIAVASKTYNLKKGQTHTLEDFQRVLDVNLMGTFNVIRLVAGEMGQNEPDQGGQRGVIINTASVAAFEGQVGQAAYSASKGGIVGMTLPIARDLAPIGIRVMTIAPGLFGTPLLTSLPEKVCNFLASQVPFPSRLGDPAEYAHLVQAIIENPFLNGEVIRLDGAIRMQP
#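 E. coli-expressed His-tagged HADH2 tested at 20 nM in alkaline Tris buffer (pH 9.0); oxidation of 90 uM beta-hydroxybutyryl-CoA with 1 mM NAD+ tracked fluorimetrically for 4 min.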
# HSD17B inhib: qHTS Assay for Inhibitors of HSD17B4, hydroxysteroid (17-beta) dehydrogenase 4. recombinant HSD17B10, NADH fluorescence kinetic. 75,000 tested, 7.6% active. AID 893, 2007. Potency, µM (top dose mostly 57.1 µM), for inactives: at the top dose activity change, negative = inhibition, usual class: inhibitors. 3-hydroxyacyl-CoA dehydrogenase type-2 (Homo sapiens), Q99714;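 note: the protocol describes HADH2 (HSD17B10) and not the HSD17B4 of the title; potency is the fitted concentration of half-maximal effect; % is set by controls: 0 for no effect and ±100 for the full control effect; nearly all actives have a fitted effect of over 70% in size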
#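 Activity followed as NADH fluorescence increase (ex 360, em 450 nm) every 30 seconds for 4 min, using final 90 uM beta-hydroxybutyryl CoA and 1 mM NAD+. Recombinant His-tagged enzyme, 20 nM, pH 9.0 Tris buffer, 15 min compound preincubation.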
# 4MU fluor: qHTS Assay for Spectroscopic Profiling in 4-MU Spectral Region; compound autofluorescence, 340/450 nm, 4-MU equivalents; active compounds read high; max dye-equivalent concentration, M; 59,000 tested, 11% active; AID 589, 2007; in the data active = max dye-equivalent concentration above about 10 nM; inconclusive = mostly about 1.1 nM to 9.6 nM
#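 Compounds in 100 mM Tris, pH 8.0, incubated 15 min at room temperature, then fluorescence read at 340 nm excitation/450 nm emission. Signal converted to 4-MU dye-equivalent concentration using an on-plate six-point 4-MU standard curve.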
# A350 autofl: qHTS Assay for Spectroscopic Profiling in A350 Spectral Region; max dye-equivalent concentration, M; Compound autofluorescence, 340/450 nm, Alexa 350 dye-equivalents; active compounds read high; 59,000 tested, 11% active; AID 590, 2007; in the data active = max dye-equivalent concentration above about 10 nM; inconclusive = mostly about 1.1 nM to 9.6 nM
# * hit, by the source's call; i = inactive; ? = inconclusive; / = not tested or not shown; [ ] = remark or other dose. Unless noted, calls come from the whole dose curve; as a rule, active = well fitted curve in the direction sought with a large enough effect; inconclusive = small, poorly fitted or top-dose-only effect, or another doubt; inactive = no such curve, though single readings can be large; an effect the other way counts as inactive or inconclusive.
SMILES,CRE-bla Fsk,AID923,HADH2 inhib,HSD17B inhib,4MU fluor,A350 autofl
Cc1ccc(CNC(=O)CS(=O)Cc2nc(-c3cccs3)oc2C)cc1 (stereo unspecified),-23%,3%,?,25µM*,/,/
N=C(N)C(N=Nc1ccccc1)C(=N)N (stereo unspecified),-1%[7.6 µM],0%[11.5 µM],-2%[11.4 µM],-4%[11.4 µM],i,i
CN(c1ccccc1)S(=O)(=O)c1ccc(C(=O)OCC(=O)NCc2ccco2)cc1,-4%,-1%,3%,-4%,i,i
O=C(c1ccncc1)N1CCC2(CCCN(c3ccncc3)C2)CC1,-3%,-1%,5%,6%,i,i
CCOc1ccccc1NS(=O)(=O)c1cccs1,?,-2%,5%,-7%,2.6e-08M*,2.7e-08M*
C[C@]1(OC(=O)/C=C\c2ccccc2)C[C@@H](O)[C@@]2(O)C=CO[C@@H](O[C@H]3O[C@@H](CO)[C@@H](O)[C@@H](O)[C@@H]3O)[C@H]21,2%[17.1 µM],-1%[25.7 µM],-1%[25.6 µM],2%[25.6 µM],i,i
CCOC(=O)CCn1c2nc(C)cc(C)c2c(=O)n1-c1ccccc1,?,-2%,-12%,25µM*,3.7e-08M*,3.7e-08M*
Cc1ccc(CNc2nc3ccccc3n3nnnc23)cc1,?,5%,-2%,30%,?,?
O=C(Nc1cnn(Cc2ccc(Cl)cc2Cl)c1)c1cc(-c2cccs2)on1,12%,1%,-2%,20µM*,i,i
CC1O[C@@H](O[C@H]2C(Oc3cc(O)c4c(c3)OC(c3ccc(O)cc3)CC4=O)OC(CO)C(O)C2O)C(O)C(O)C1O (stereo partly specified),/,1%,/,3%,/,/
CCCc1cc(=O)n2[nH]c(-c3ccc(C)cc3)cc2n1,2%,-1%,?,20µM*,i,i
N[C@@H](Cn1cc(F)c(=O)[nH]c1=O)C(=O)O,?,-1%,0%,-3%,/,/
CCCCn1c(SCC(=O)O)nc2ccccc21,-6%,1%,-3%,2%,i,i
Clc1ccc(-n2ncc3c(NCc4cccs4)ncnc32)cc1,/,/,/,/,i,i
CCCCN(CCCNC(=O)C1CCN(S(=O)(=O)N2CCOCC2)CC1)c1ccccc1,4%,0%,1%,-7%,7.4e-07M*,8e-07M*
O=C(Nc1ccc2oc(-c3ccccc3)nc2c1)c1cccnc1,?,0%,-3%,-5%,i,i
CCC1CCc2c(sc3ncnc(N4CCOCC4)c23)C1 (stereo unspecified),18%,-2%,-3%,-10%,i,i
COc1ccc(C(=O)N2CCN(C(=O)c3cc(OC)c(OC)c(OC)c3)CC2)cc1,2%,0%,22%,9%,i,i
COCCN1C(=O)c2ccccc2C(C(=O)N2CCN(c3ccccn3)CC2)C1c1ccc(F)cc1 (stereo unspecified),-6%,0%,1%,25µM*,i,i
CN1CCc2c(sc3c2c(=O)n(-c2ccccc2)c2nnc(SCc4ccc(F)cc4)n32)C1,10%,1%,?,?,?,1e-08M*

# Bioassay records from PubChem.
